Assay [1] is described as follows: Human pregnane X receptor (PXR) small molecule agonists, qHTS cell viability counter screen (AID 1346977). Note: nearly all actives have a fitted effect of over 50% in size. Note: potency is the fitted concentration of half-maximal effect. The method in brief:
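PXR-Luc HepG2 cells (2,000/well, 5% charcoal-stripped FBS) preincubated 5 hr, then exposed to compounds 24 hr at 37 C. Viability read in the same wells by CellTiter-Fluor fluorescence, reagent added at 23 hr, 1 hr incubation.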

The nature of assay [2]: Caspase-3/7 induction in HepG2 cells by small molecules, qHTS assay (AID 1346978). Note: nearly all actives have a fitted effect of over 15% in size. Note: potency is the fitted concentration of half-maximal effect. In short, it runs like this:
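Wild-type HepG2 cells (2,000/well) were settled 5 h at 37 C, 5% CO2, then exposed to compounds in DMSO for 17 h. Caspase-3/7 activity was read by luminescence 30 min after adding Caspase-Glo 3/7 reagent at room temperature.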

A short description of assay [3]: Caspase-3/7 induction in CHO-K1 cells by small molecules, qHTS cell viability counter screen (AID 1346979). Note: nearly all actives have a fitted effect of over 35% in size. Note: potency is the fitted concentration of half-maximal effect. In short, it runs like this:
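Wild-type CHO-K1 cells (1,500/well) treated with compound after 5 h plating; after 16 h at 37C, viability read as CellTiter-Fluor fluorescence following 1 h reagent incubation, in the same wells as the caspase read.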

A short description of assay [4]: Caspase-3/7 induction in CHO-K1 cells by small molecules, qHTS assay (AID 1346980). Note: nearly all actives have a fitted effect of over 15% in size. Note: potency is the fitted concentration of half-maximal effect. In short, it runs like this: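 Wild-type cells were seeded at 1,500 per well and settled 5 hr at 37 C, 5% CO2, then exposed to DMSO-dissolved compounds for 17 hr. Caspase-Glo 3/7 reagent was added, and luminescence was read after 30min at room temperature.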
Assay [5] is described as follows: Caspase-3/7 induction in HepG2 cells by small molecules, qHTS cell viability counter screen (AID 1346981). Note: nearly all actives have a fitted effect of over 30% in size. Note: potency is the fitted concentration of half-maximal effect. In short, it runs like this: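 The parent HepG2 line is plated at 2,000 cells per well and rested 5 hr before compound pinning from DMSO stocks. Following a 16-hr treatment at 37 C, a fluorogenic live-cell substrate (CellTiter-Fluor) reports viability after 1 hr.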

In assay [6] the target is Nuclear receptor subfamily 1 group I member 2 (Homo sapiens) (UniProt O75469). The assay is described as follows: Human pregnane X receptor (PXR) small molecule agonists, qHTS assay (AID 1346982). Note: nearly all actives have a fitted effect of over 35% in size. Note: potency is the fitted concentration of half-maximal effect. The method in brief:
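After plating in 5% charcoal-stripped FBS and a 5 hr rest, PXR-Luc HepG2 cells received compounds in DMSO. Following 24 hr at 37 C, ONE-Glo was added and light output read.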

Assay [7] has as its target Acetylcholinesterase (Homo sapiens) (UniProt P22303). The assay is described as follows: Acetylcholinesterase (AChE) small molecule antagonists: colormetric cell-based qHTS assay (AID 1347395; calls by dose curve; note: nearly all actives have a fitted effect of over 30% in size). In short, it runs like this: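 SH-SY5Y cells attached overnight, exposed to compound 30 min at 37 C, then given DTNB/acetylthiocholine; after 90 min at 37 C, colorimetric thiocholine read gives cellular AChE activity.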

Assay [8] shares this target. Kind of assay: Acetylcholinesterase (AChE) small molecule antagonists: enzyme-based qHTS assay (AID 1347397; calls by dose curve; note: nearly all actives have a fitted effect of over 55% in size; note: potency is the fitted concentration of half-maximal effect). The conditions noted are these: Potency: AChE enzyme activity inhibition. In short, it runs like this:
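Compound or DMSO vehicle was pin-transferred onto recombinant human AChE (50 mU/mL as dispensed) and left 30 min at room temperature. Acetylthiocholine with DTNB then started the reaction, read colorimetrically 10 min later.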

Assay [9] shares this target. Kind of assay: Acetylcholinesterase (AChE) small molecule antagonists: fluorescence cell-based qHTS assay (AID 1347398; calls by dose curve; note: nearly all actives have a fitted effect of over 50% in size; note: potency is the fitted concentration of half-maximal effect). The conditions noted are these: Potency: AChE activity. In short, it runs like this:
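Using neuroblastoma SH-SY5Y cells as the enzyme source, test chemicals are preincubated 30 min at 37 C; AChE-driven acetylthiocholine cleavage is then quantified by thiocholine-dependent Thiolite Green fluorescence after 40 min at room temperature.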

The target is the same in assay [10]. The assay is described as follows: Acetylcholinesterase (AChE) small molecule antagonists: enzyme-based qHTS assay with human liver microsomes (AID 1347399; calls by dose curve; note: nearly all actives have a fitted effect of over 60% in size; note: potency is the fitted concentration of half-maximal effect). Conditions: Potency: qHTS inhibition. The method in brief:
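Recombinant human AChE (50 mU/mL in the enzyme mix) and human liver microsomes (0.25 mg/mL final) were preincubated with compound and NADPH (0.25 mg/mL final) for 30 min at 37 C. Acetylthiocholine/DTNB was then added; thiocholine was read colorimetrically after 10 min at room temperature.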

For assay [11], the target named is Cytochrome P450 2D6 (Homo sapiens) (UniProt P10635). The assay is described as follows: Cytochrome P450 Family 2 Subfamily D Member 6 (CYP2D6) small molecule antagonists: luciferase reporter qHTS assay (AID 1671196). Note: nearly all actives have a fitted effect of over 50% in size. Note: potency is the fitted concentration of half-maximal effect. In short, it runs like this: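 Quantitative HTS of Tox21 chemicals against CYP2D6 using a luminescent proluciferin substrate. After NADPH addition, 1 h room-temperature reaction; luminescence recorded 20 min post detection reagent.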

The target of assay [12] is Cytochrome P450 2C19 (Homo sapiens) (UniProt P33261). The assay is described as follows: Cytochrome P450 Family 2 Subfamily C Member 19 (CYP2C19) small molecule antagonists: luciferase reporter qHTS assay (AID 1671197). Note: nearly all actives have a fitted effect of over 65% in size. Note: potency is the fitted concentration of half-maximal effect. In short, it runs like this:
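P450-Glo CYP2C19 system: enzyme-substrate mix with compound 10 min at room temperature, then NADPH regeneration solution, 1 h at 37C. Proluciferin-to-luciferin conversion detected by luminescence after 20 min with detection reagent; ketoconazole as positive control.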

Assay [13] concerns the target Cytochrome P450 2C9 (Homo sapiens) (UniProt P11712). Kind of assay: Cytochrome P450 Family 2 Subfamily C Member 9 (CYP2C9) small molecule antagonists: luciferase reporter qHTS assay (AID 1671198). Note: nearly all actives have a fitted effect of over 50% in size. Note: potency is the fitted concentration of half-maximal effect. In short, it runs like this:
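CYP2C9 activity was measured with a P450-Glo proluciferin substrate. Enzyme–substrate mix was held with compound for 10 min at room temperature, then NADPH regeneration solution was added for 1 h at 37C. Luciferin product was read as luminescence.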

Assay [14] has as its target Cytochrome P450 1A2 (Homo sapiens) (UniProt P05177). The assay is described as follows: Cytochrome P450 Family 1 Subfamily A Member 2 (CYP1A2) small molecule antagonists: luciferase reporter qHTS assay (AID 1671199). Note: nearly all actives have a fitted effect of over 50% in size. Note: potency is the fitted concentration of half-maximal effect. The method in brief:
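Quantitative high-throughput format using the P450-Glo CYP1A2 system. Reaction initiated by NADPH regeneration solution, 1 h at room temperature, then stopped with detection reagent; luminescence measured 20 min later.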

The target in assay [15] is Cytochrome P450 3A4 (Homo sapiens) (UniProt P08684). Kind of assay: Cytochrome P450 Family 3 Subfamily A Member 4 (CYP3A4) small molecule antagonists: luciferase reporter qHTS assay (AID 1671201). Note: nearly all actives have a fitted effect of over 50% in size. Note: potency is the fitted concentration of half-maximal effect. The method in brief: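 P450-Glo CYP3A4 luminescent assay: compounds preincubated 10 min at room temperature with enzyme and proluciferin substrate, NADPH regeneration added, 1 h room-temperature reaction, stopped with luciferin detection reagent; luminescence read after 20 min. Ketoconazole positive control.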

The target in assay [16] is Voltage-gated inwardly rectifying potassium channel KCNH2 (Homo sapiens) (UniProt Q12809). The assay is described as follows: Human Ether-a-go-go-Related Gene (hERG) channel small molecule antagonists: fluorescence cell-based qHTS assay (AID 1671200). Note: nearly all actives have a fitted effect of over 50% in size. Note: potency is the fitted concentration of half-maximal effect. In short, it runs like this:
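hERG-U2OS cells plated overnight at 37 C, loaded with FluxOR II dye 1 h at RT in dark; after 10 min, thallium stimulus added. Fluorescence (480/540 nm) read kinetically for 2 min at 1 s intervals.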

Where “and” joins values, the source holds several entries; their conditions need not be identical. Equal values may be shown once. Inconclusive results are not listed. Where a structure was tested more than once in an assay, its records may differ in their call. Calls of active or inactive are those of the source. Unless noted, calls come from the whole dose curve; as a rule, active = well fitted curve in the direction sought with a large enough effect in the repeat runs; inconclusive = weak or mixed curves; inactive = no such curve, though single readings can be large; an effect the other way counts as inactive or inconclusive.

Chain of Cytochrome P450 1A2 (Homo sapiens) (P05177 whole entry, looked up): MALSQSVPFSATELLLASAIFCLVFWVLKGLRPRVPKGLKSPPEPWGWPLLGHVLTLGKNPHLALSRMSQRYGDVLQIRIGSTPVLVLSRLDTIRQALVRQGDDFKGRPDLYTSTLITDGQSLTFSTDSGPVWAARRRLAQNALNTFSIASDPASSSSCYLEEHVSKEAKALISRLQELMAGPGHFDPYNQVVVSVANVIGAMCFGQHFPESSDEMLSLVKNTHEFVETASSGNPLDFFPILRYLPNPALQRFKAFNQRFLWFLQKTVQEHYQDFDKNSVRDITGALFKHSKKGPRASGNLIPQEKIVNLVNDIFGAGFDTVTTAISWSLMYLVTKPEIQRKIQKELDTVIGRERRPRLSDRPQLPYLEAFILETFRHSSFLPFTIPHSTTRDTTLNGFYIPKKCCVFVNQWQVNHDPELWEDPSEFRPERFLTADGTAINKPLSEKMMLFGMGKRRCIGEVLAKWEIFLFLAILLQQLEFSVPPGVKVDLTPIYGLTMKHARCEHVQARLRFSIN
Chain of Voltage-gated inwardly rectifying potassium channel KCNH2 (Homo sapiens) (Q12809 whole entry, looked up): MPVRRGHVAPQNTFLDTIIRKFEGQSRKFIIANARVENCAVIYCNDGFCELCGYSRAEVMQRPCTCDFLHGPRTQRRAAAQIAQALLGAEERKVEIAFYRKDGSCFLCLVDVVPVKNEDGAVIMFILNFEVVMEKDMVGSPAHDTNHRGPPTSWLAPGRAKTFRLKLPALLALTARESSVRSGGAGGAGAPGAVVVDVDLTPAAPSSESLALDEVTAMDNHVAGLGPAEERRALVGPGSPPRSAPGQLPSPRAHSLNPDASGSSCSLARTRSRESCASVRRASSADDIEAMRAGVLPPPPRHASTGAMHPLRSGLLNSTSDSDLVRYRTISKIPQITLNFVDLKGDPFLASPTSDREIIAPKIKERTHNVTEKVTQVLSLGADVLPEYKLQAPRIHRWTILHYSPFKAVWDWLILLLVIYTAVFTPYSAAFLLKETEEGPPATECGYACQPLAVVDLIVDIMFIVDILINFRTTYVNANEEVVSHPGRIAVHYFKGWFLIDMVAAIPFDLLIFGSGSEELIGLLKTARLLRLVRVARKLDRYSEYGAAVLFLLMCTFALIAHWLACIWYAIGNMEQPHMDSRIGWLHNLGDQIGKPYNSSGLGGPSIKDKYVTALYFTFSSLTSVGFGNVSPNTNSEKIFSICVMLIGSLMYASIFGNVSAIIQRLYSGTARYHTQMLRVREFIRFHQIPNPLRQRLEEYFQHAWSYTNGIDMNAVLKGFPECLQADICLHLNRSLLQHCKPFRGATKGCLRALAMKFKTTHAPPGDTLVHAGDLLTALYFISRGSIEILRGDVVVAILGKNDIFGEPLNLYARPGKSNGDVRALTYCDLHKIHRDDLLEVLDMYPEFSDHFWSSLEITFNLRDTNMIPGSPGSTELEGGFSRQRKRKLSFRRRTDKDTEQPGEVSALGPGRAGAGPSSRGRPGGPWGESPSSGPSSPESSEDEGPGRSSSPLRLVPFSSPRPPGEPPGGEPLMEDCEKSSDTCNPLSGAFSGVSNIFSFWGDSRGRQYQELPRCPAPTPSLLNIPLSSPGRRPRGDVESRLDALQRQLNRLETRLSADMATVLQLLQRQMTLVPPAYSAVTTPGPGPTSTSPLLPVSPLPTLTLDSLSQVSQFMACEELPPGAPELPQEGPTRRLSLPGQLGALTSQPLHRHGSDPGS
Chain of Cytochrome P450 3A4 (Homo sapiens) (P08684 whole entry, looked up): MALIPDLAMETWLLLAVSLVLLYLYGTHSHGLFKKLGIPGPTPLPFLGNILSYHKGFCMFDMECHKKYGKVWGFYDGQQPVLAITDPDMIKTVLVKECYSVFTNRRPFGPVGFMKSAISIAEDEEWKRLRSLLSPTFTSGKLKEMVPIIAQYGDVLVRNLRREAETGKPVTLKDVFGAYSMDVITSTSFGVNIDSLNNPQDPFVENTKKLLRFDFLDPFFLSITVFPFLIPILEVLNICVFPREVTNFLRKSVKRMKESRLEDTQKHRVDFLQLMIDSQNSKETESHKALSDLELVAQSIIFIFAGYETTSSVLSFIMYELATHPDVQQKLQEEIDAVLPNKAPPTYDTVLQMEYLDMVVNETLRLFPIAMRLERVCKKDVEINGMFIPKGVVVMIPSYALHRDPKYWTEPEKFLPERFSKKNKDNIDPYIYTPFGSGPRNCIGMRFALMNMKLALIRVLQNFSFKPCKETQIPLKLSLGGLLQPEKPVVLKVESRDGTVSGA
Chain of Acetylcholinesterase (Homo sapiens) (P22303 whole entry, looked up): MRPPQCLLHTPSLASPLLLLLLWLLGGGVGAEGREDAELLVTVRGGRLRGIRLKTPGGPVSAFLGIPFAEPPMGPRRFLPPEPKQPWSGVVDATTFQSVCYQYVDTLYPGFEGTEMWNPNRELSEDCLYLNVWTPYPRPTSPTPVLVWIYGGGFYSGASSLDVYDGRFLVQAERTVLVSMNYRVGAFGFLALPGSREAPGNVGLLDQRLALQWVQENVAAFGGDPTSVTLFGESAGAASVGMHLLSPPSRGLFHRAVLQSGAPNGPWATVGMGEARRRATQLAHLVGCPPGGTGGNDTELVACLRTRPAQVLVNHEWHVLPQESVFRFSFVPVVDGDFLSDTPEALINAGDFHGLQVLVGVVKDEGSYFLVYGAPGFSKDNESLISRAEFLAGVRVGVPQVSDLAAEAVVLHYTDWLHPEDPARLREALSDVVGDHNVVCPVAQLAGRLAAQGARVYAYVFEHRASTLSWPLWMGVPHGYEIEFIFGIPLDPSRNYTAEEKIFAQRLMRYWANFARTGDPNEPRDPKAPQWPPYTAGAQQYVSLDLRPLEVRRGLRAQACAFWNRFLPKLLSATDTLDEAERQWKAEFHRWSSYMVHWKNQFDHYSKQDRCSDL
Chain of Cytochrome P450 2D6 (Homo sapiens) (P10635 whole entry, looked up): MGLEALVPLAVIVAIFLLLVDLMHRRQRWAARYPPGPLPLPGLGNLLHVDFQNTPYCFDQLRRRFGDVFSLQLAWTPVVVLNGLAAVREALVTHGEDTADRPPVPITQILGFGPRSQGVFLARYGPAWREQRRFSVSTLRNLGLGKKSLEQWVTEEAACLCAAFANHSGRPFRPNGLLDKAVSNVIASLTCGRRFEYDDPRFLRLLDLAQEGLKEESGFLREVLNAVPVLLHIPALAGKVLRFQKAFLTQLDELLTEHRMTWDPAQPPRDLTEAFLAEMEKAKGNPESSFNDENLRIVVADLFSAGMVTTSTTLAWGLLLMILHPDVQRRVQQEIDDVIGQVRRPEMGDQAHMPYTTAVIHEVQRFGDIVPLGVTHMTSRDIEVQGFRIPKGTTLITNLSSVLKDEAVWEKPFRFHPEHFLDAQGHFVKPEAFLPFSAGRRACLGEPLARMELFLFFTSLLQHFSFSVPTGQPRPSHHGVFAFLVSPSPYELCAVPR
Chain of Cytochrome P450 2C9 (Homo sapiens) (P11712 whole entry, looked up): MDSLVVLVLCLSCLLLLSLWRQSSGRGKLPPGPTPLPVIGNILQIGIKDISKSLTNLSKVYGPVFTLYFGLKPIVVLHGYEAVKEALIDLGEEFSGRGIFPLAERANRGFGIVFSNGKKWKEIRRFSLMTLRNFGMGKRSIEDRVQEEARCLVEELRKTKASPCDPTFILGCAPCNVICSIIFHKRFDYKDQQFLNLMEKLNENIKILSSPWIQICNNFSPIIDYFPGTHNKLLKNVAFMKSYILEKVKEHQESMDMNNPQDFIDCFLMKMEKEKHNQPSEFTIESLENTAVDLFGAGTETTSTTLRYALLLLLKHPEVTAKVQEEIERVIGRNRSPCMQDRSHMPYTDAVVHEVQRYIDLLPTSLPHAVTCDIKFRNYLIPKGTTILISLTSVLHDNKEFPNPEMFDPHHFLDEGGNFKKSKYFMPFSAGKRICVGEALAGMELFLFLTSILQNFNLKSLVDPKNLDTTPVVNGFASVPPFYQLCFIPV
Chain of Cytochrome P450 2C19 (Homo sapiens) (P33261 whole entry, looked up): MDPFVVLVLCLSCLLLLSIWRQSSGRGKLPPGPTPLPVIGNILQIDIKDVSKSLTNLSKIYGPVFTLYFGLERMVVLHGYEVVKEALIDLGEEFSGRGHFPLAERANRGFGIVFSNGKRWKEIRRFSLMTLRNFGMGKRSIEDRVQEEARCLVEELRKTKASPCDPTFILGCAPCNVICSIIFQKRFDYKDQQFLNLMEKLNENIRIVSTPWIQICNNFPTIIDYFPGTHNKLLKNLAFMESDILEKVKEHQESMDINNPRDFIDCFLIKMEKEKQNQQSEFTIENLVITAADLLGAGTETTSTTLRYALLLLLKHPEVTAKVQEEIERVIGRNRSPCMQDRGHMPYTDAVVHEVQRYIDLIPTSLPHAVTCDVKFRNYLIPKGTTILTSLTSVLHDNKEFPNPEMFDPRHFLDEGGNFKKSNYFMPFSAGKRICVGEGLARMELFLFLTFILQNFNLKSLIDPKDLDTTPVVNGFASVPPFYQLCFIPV
Chain of Nuclear receptor subfamily 1 group I member 2 (Homo sapiens) (O75469 whole entry, looked up): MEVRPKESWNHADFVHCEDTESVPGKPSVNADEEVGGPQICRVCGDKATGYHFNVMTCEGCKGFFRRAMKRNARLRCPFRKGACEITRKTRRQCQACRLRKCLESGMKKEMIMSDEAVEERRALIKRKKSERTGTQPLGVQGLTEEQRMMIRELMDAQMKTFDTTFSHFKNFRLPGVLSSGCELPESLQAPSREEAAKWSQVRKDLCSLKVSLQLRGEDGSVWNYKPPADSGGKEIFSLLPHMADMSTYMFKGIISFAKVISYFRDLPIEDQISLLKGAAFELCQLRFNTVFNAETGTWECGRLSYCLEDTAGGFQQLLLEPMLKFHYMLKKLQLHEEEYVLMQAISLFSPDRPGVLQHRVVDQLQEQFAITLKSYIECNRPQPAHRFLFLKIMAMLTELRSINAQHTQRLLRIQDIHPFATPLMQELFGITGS

As to `CC(C)(c1ccccc1)c1ccc(O)c(C(C)(C)c2ccccc2)c1`, the Potency in [1] was 35.5 µM (active) and 48.6 µM (active); in assay [2], 42.9 µM (active) and 68.6 µM (active); in assay [3], 30.4 µM (active) and 43.3 µM (active); in assay [4], 27.1 µM (active) and 61.1 µM (active); in assay [5] it was 54 µM (active); in [6], 1.92 µM (active) and 3.86 µM (active). Also, the Potency in [11] was 25 µM (active) and 35.6 µM (active); in assay [12], 5.59 µM (active) and 3.56 µM (active); in assay [13] it was 3.96 µM (active) and 2.83 µM (active); in [14], 35.3 µM (active) and 35.6 µM (active); in assay [15], 8.86 µM (active) and 6.33 µM (active). Further, the Potency entry in [7], in assay [8], in [9] and in assay [10] was “inactive” each time.

As for `CCOP(=O)(O)OCC` (tested in a mixture with another compound), the Potency result in assay [1] was “inactive and 24.1 µM (active)”; in assay [3] it was “inactive and 24.1 µM (active)”; in assay [5], “inactive and 68 µM (active)”; in [6] it was “inactive and 4.29 µM (active)”; in assay [8] it was “inactive and 31.4 µM (active)”; in assay [9], “inactive and 39.6 µM (active)”. Besides, the Potency in assay [11] was 40.3 µM (active) and 886 nM (active); in assay [12] it was 79 µM (active); in assay [13] it was “inactive and 55.9 µM (active)”; in [14], 79 µM (active); in assay [16], “inactive and 6.12 µM (active)”; in assay [15], “inactive and 55.9 µM (active)”. The Potency result in assay [2], in [4], in assay [7] and in assay [10] was “inactive” each time.

Consider `CS(=O)(=O)NC(=O)c1cc(Oc2ccc(C(F)(F)F)cc2Cl)ccc1[N+](=O)[O-]`, for which the Potency entry in assay [1], in [2], in assay [3], in assay [4], in [5] and in assay [7] was “inactive” throughout. In addition, the Potency entry in assay [8], in [9], in assay [10], in assay [11], in [14] and in [16] was “inactive” each time. The Potency is 26.4 µM (active) and 7.7 µM (active) in assay [6]; “inactive and 79.6 µM (active)” in assay [12]; 19.3 µM (active) and 17.8 µM (active) in assay [13].

For `CCOP(=S)(OCC)SCn1c(=O)oc2cc(Cl)ccc21`, the Potency entry in assay [1], in assay [2], in assay [4], in assay [5], in assay [8] and in assay [9] was “inactive” throughout. The Potency in assay [3] was 73.6 µM (active); in assay [6], 32.9 µM (active) and 34.4 µM (active); in assay [10], 8.55 µM (active) and 3.99 µM (active); in [11], 13.5 µM (active) and 25.2 µM (active); in assay [12], 76.2 nM (active) and 89.4 nM (active); in assay [13], 1.08 µM (active) and 1.12 µM (active). The Potency was 2.7 µM (active) and 3.99 µM (active) in assay [14]; 23.5 µM (active) in [16].

Regarding `CCCCOCC1CO1` (stereo not given), the Potency entry in [1], in assay [2], in assay [3], in assay [4], in [5] and in [6] was “inactive” throughout. For the same compound, the Potency result in assay [7], in [11], in assay [12], in assay [13], in assay [14] and in [16] was “inactive” each time. The Potency in assay [8] was 10.1 µM (active) and inactive; in [9] it was 899 nM (active) and inactive; in assay [10], 63.7 µM (active) and inactive.

`O=C(O)CF`: the Potency entry in assay [1], in [2], in assay [3], in assay [4], in assay [5] and in [6] was “inactive” in each case. Besides, the Potency entry in assay [7], in assay [8], in [9], in [10], in assay [11] and in assay [12] was “inactive” each time. Further, the Potency entry in assay [13], in [14] and in assay [16] was “inactive” each time.

The values are drawn from PubChem BioAssay (Tox21).
